Sampled rows, rich in hits. Any-hit rate of the full collection: about 15%.
Sm TGR block: S. mansoni TGR enzyme inhibition. Potency, µM (highest dose often 114 µM), inactives show at the highest dose activity change, negative = inhibition, actives largely listed as inhibitors. hit rate 3% among 360,000. purified TGR, DTNB reduction, TNB absorbance 405 nm. Q962Y6; note: potency is the fitted concentration of half-maximal effect; % is set by controls: 0 for no effect and ±100 for the full control effect; nearly all actives have a fitted effect of over 60% in size
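First, TGR (20 nM dispensed) and NADPH were mixed with compound. Second, a 15 min room-temperature incubation followed. Third, further NADPH and then DTNB were added to start the reaction. Finally, TNB absorbance was monitored kinetically.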
Pf growth 48h: inhibits P. falciparum growth in the first generation, 48 h. P. falciparum luciferase growth in erythrocytes, 48 h. Potency, µM (doses to about 28.7 µM), for inactives: at the highest dose activity change, negative = inhibition, hits mostly inhibitors. hit rate 5.9% among 310,000; note: potency is the fitted concentration of half-maximal effect; % is set by controls: 0 for no effect and ±100 for the full control effect
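A one-generation exposure of luciferase-tagged malaria parasites in RPMI 1640/Albumax erythrocyte culture, 37 C and 5% CO2. Inhibition is inferred from decreased luminescence after adding detection reagent.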
HCMV antiviral: inhibitors of human cytomegalovirus; hit rate 4.5% among 410,000; AID 1259415; activity change, negative = inhibition, % at 57.5 µM; HFF cells, HCMV-luciferase reporter, 72 h; stronger effect = lower value; in the data active = activity change below about -60%; inconclusive = no clear call, values can overlap the other calls; inactive = above about -39%; note: % is set by controls: 0 for no effect and ±100 for the full control effect
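Screen run at 2 compound doses on HFFs infected with reporter HCMV, MOI 1 PFU/cell. Luciferase activity from cell lysates at 72 h post infection gave inhibition relative to buffer-only and Salinomycin wells.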
SARS PLpro yeast: SARS-CoV PLP inhibition in yeast | S. cerevisiae expressing SARS-CoV PLpro, growth rescue | Potency, µM (titrated, usually from 32.9 µM), inactives show at the top dose activity, positive = growth rescue, most hits filed as activators | hit rate 0.19% among 330,000 | AID 485353; calls by dose curve; note: potency is the fitted concentration of half-maximal effect; 0% is about no effect; nearly all actives have a fitted effect of over 55% in size
HCV inh: blocks hepatitis C virus. Huh7.5.1 HCVcc-Cre infection, luciferase reporter, 44 h. Potency, µM (doses to about 41.8 µM), for inactives: top-dose activity change, negative = inhibition, hits mostly inhibitors. hit rate 3.4% among 340,000. AID 651820; note: potency is the fitted concentration of half-maximal effect; % is set by controls: 0 for no effect and ±100 for the full control effect
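Antiviral activity was scored by luciferase reporter output from cells infected with HCVcc-Cre (~0.5 moi) in presence of compound, 44 h infection period, cells seeded 1,000/well 4 h prior.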
Pf growth 96h: P. falciparum growth inhibition at 96 hours. P. falciparum luciferase reporter growth, 96 h. Potency, µM (highest dose often 28.7 µM), for inactives: at the top dose activity change, negative = inhibition, usual class: inhibitors. hit rate 6.9% among 320,000; note: potency is the fitted concentration of half-maximal effect; % is set by controls: 0 for no effect and ±100 for the full control effect
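Compounds incubated with erythrocytes infected by luciferase-expressing P. falciparum (2% hematocrit, 0.05% parasitemia final) for 96 hours, 37 C in 5% CO2. Growth inhibition scored as decreased luciferase luminescence.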
Starred values were filed as active, the others as inactive. Unless noted, calls come from the whole dose curve; as a rule, active = well fitted curve in the direction sought with a large enough effect; inconclusive = small, poorly fitted or top-dose-only effect, or another doubt; inactive = no such curve, though single readings can be large; an effect the other way counts as inactive or inconclusive.

For CCOc1ccc(S(=O)(=O)Nc2ccccc2C(=O)N2CCOCC2)cc1 the results were Sm TGR block 5%, Pf growth 48h 14%, HCMV antiviral -10, SARS PLpro yeast 1%, HCV inh 16% and Pf growth 96h 1%.
`Cc1ccccc1S(=O)(=O)NC(=O)C1(C)CCN1C(=O)CCc1cccs1` (centres undefined) gave HCMV antiviral 26.
`O=c1cc(C(F)(F)F)[nH]c2ccc(OC(F)(F)F)cc12` gave Sm TGR block 6%, Pf growth 48h inconclusive, HCMV antiviral -95*, SARS PLpro yeast -6%, HCV inh inconclusive and Pf growth 96h inconclusive.
`Cc1ccc2nc(-c3ccccc3)nn2c1` gave HCMV antiviral 14 and HCV inh -10%.
Screening OC(CNCCc1ccc(C(F)(F)F)cc1)COC(c1ccccc1)c1ccccc1 (centres undefined) returned Sm TGR block 2%, HCMV antiviral -23, SARS PLpro yeast -4%, HCV inh inconclusive and Pf growth 96h 3.7µM*.
`CCOC(=O)c1c(S(=O)(=O)Nc2ccc(F)cc2C)c(C)n(C)c1C` gave Sm TGR block -5%, Pf growth 48h -3%, HCMV antiviral 15, SARS PLpro yeast -5%, HCV inh -18% and Pf growth 96h 15µM*.
`O=C1CCN(Cl)C(=O)N1Cl` gave HCMV antiviral -6.
Screening CCN(CC)S(=O)(=O)c1ccc2c(c1)c(=O)c(C(=O)N1CCN(c3ccc(F)cc3)CC1)cn2C returned Sm TGR block -33% and HCMV antiviral 3.
For CCCCn1c(CCc2ccccc2)nc2cc3[nH]c(=O)c(C(C)C)nc3cc21 the results were Sm TGR block -24%, Pf growth 48h 3.7µM*, HCMV antiviral 0, SARS PLpro yeast -1%, HCV inh inconclusive and Pf growth 96h 2.6µM*.
For N#C/C(=C\c1ccncc1)c1nc2ccccc2[nH]1 the results were Sm TGR block -17%, Pf growth 48h -12%, HCMV antiviral -8, SARS PLpro yeast -2%, HCV inh -12% and Pf growth 96h -4%.
N#Cc1ccc(-c2cccs2)nc1SCc1ccc(Cl)cc1Cl was read as Sm TGR block 4% and HCMV antiviral 7.
CC1CCc2sc(C(=O)N/N=C/c3ccc(O)cc3)cc2C1 (centres undefined) was read as Sm TGR block -1%, Pf growth 48h -2%, HCMV antiviral -64*, SARS PLpro yeast -1%, HCV inh inconclusive and Pf growth 96h 45%.
For CCN(CC(=O)Nc1c(F)cccc1F)C(=O)C1CCN(S(=O)(=O)c2ccccc2C(=O)OC)CC1 the results were HCMV antiviral 0 and HCV inh 4%.
`CCCn1c(=O)c2ccccc2n2c(SCc3nc4ccccc4s3)nnc12` gave Sm TGR block -17%, Pf growth 48h 103%, HCMV antiviral 25, SARS PLpro yeast 3%, HCV inh -26% and Pf growth 96h 10µM*.
O=C(NCc1ccc2c(c1)OCO2)C1CCCN1C(=O)Nc1cccc(F)c1 (centres undefined) was read as Sm TGR block 3%, Pf growth 48h inconclusive, HCMV antiviral 32, SARS PLpro yeast -8%, HCV inh 4% and Pf growth 96h -1%.
Screening O=C(NC1CCCCC1)C(c1ccccc1)N(Cc1ccco1)C(=O)Cn1cnc2ccccc21 (centres undefined) returned Sm TGR block -33%, Pf growth 48h 3.7µM*, HCMV antiviral -39, SARS PLpro yeast 3%, HCV inh -9% and Pf growth 96h 81%.

Source: PubChem BioAssay (National Center for Advancing Translational Sciences (NCATS))
